The source of these data is PubChem BioAssay (NCATS).

SMILES strings stand for the structures. Inconclusive results are not listed. Calls of active or inactive are those of the source. Calls come from the whole dose curve; as a rule, active = well fitted inhibition curve with a large enough effect; inconclusive = small, poorly fitted or top-dose-only effect, or effect the other way; inactive = flat fitted curve, though single readings scatter.
% is set by controls: 0 for no effect and ±100 for the full control effect.

Chain of ATP-dependent 6-phosphofructokinase (Trypanosoma brucei brucei) (O15648 whole entry, looked up): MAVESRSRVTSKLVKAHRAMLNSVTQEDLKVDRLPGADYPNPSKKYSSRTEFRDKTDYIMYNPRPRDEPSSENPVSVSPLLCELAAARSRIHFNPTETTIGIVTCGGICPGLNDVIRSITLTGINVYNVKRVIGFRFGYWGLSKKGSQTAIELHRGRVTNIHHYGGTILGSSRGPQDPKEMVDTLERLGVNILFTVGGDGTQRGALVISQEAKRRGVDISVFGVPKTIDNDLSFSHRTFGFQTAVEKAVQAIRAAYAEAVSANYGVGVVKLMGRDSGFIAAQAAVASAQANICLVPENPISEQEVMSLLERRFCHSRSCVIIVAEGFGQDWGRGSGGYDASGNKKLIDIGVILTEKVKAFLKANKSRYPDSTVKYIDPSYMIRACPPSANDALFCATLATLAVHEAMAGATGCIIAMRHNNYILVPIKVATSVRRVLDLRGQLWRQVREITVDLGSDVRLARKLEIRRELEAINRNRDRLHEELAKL

This experiment addresses ATP-dependent 6-phosphofructokinase (Trypanosoma brucei brucei) (UniProt O15648). Put plainly: qHTS Assay to Find Inhibitors of T. brucei phosphofructokinase: hit validation (AID 492961).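 Note: luminescence reports ADP formed as PFK phosphorylates fructose-6-phosphate with ATP.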 The conditions noted are these: T. brucei PFK, ADP-Glo luminescence; series mostly up to 51.4 µM; activity change, negative = inhibition: at the top concentration. A digest of the protocol: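 In this biochemical qHTS validation, titrated compounds were tested against 1.25 nM PFK with 0.1 mM ATP and 0.5 mM F6P. Percent activity came from controls lacking or containing enzyme.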
(Quantitative high-throughput screening tests each substance at several concentrations.)
Take `OC[C@H]1O[C@@H]2O[C@H]3[C@H](O)[C@@H](O)[C@@H](O[C@H]4[C@H](O)[C@@H](O)[C@@H](O[C@H]5[C@H](O)[C@@H](O)[C@@H](O[C@H]6[C@H](O)[C@@H](O)[C@@H](O[C@H]7[C@H](O)[C@@H](O)[C@@H](O[C@H]1[C@H](O)[C@H]2O)O[C@@H]7CO)O[C@@H]6CO)O[C@@H]5CO)O[C@@H]4CO)O[C@@H]3CO`: the “activity change, negative = inhibition” value was -4.5% (inactive). Regarding `CC(=O)NCCCS(=O)(=O)O`, the “activity change, negative = inhibition” value was 1.78% (inactive).

With `CCSc1ccc2c(c1)N(CCCN1CCN(C)CC1)c1ccccc1S2`, the “activity change, negative = inhibition” value was 2.95% [at 24.3 µM] (inactive). For `O=C(O)CCC(=O)c1ccc(-c2ccccc2)cc1` the value was 5.97% [at 24.3 µM] (inactive). Next, `O=[n+]1ccn([O-])c2ccccc21`: -7.81% (inactive). Turning to `CC[C@H]1OC(=O)[C@H](C)[C@@H](O[C@H]2C[C@@](C)(OC)[C@@H](O)[C@H](C)O2)C(C)[C@@H](O[C@@H]2O[C@H](C)C[C@H](N(C)C)[C@@H]2O)[C@](C)(OC)C[C@@H](C)C(=O)[C@H](C)[C@@H](O)[C@]1(C)O` (stereo partly drawn), the “activity change, negative = inhibition” value was 2.21% (inactive). For `CCC(C(=O)NC(N)=O)c1ccccc1` (stereo not drawn) the value was 4.38% (inactive); for `O=P(O)(O)OP(=O)(O)O`, -13.3% (inactive). For `O=C(O)CC/C=C\CC[C@@H]1[C@@H](N2CCCCC2)[C@@H](O)C[C@@H]1OCc1ccc(-c2ccccc2)cc1` the value was 0% (inactive); for `FC(F)(F)C(F)(F)C(F)(F)C(F)(F)C(F)(F)C(F)(F)F`, -7.24% (inactive); for `CC(C)=CCC/C(C)=C/CC/C(C)=C/CC/C=C(\C)CC/C=C(\C)CCC=C(C)C`, 5.85% (inactive). For `CCc1ncnc2cc(OC)c(OC)cc12` the value was 6.35% (inactive). With `COc1ccc(/C=N/NC(=O)c2ccncc2)c(C(=O)O)c1OC`, the “activity change, negative = inhibition” value was -4.08% (inactive).
